Most compounds without a hit are left out; they make up all but 2.4% or so of the library.
Pol iota inh: DNA polymerase iota (human) inhibition; Q9UNA4; Pol iota fluorescent replication assay, 10 min; Potency, µM (top dose mostly 115 µM), without a hit: at the highest dose activity, negative = inhibition, hits mostly inhibitors; actives 1% (n = 390,000)
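Fluorescent replication assay read twice, at 0 min and 10 min after adding 50 nM (final) substrate. Enzyme (10 nM) and compounds were first incubated 15 min at room temperature; enzyme-free buffer wells were negative controls.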
Pol kappa inh-1: blocks human DNA polymerase kappa activity. Q9UBT6. purified Pol kappa, fluorescent DNA synthesis assay, 10 min. Potency, µM (highest dose often 107 µM), inactives show top-dose activity, negative = inhibition, usual class: inhibitors. actives 0.53% (n = 400,000). AID 588579; note: % is set by controls: 0 for no effect and ±100 for the full control effect
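50 nM final substrate added after 15 min RT preincubation of 10 nM Pol kappa with compound; fluorescence read at 0 and 10 min.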
POLB inh: DNA polymerase beta (human) inhibition. Potency, µM (doses to about 114 µM), for inactives: top-dose activity change, negative = inhibition, hits mostly inhibitors. Pol beta primer extension/strand displacement, fluorescence kinetic. actives 1.3% (n = 340,000); note: % is set by controls: 0 for no effect and ±100 for the full control effect
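Preincubation: enzyme (10 nM) with compound, 15 min, RT. Reaction: substrate added to 50 nM final. Reads: 0 and 10 min. Analysis: normalized, Hill fit.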
GLS inh: glutaminase GLS (human) inhibition. actives 0.21% (n = 410,000). Potency, µM (titrated, usually from 45.5 µM), inactives show top-dose activity change, negative = inhibition, actives largely listed as inhibitors. GLS enzymatic activity, qHTS titration. AID 624170; note: % is set by controls: 0 for no effect and ±100 for the full control effect
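Compounds were pin-transferred onto hKGA, after which L-glutamine (1 mM solution) and a detection mix of glutamate oxidase, HRP and Amplex Red were added. Initial and 30 min RT fluorescence reads were collected.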
Pol eta inh-1: blocks human DNA polymerase eta activity. recombinant Pol eta, fluorescent DNA replication assay. Potency, µM (highest dose often 114 µM), without a hit: at the top dose activity change, negative = inhibition, hits mostly inhibitors. actives 1.2% (n = 390,000). AID 588591; note: % is set by controls: 0 for no effect and ±100 for the full control effect
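Pol eta at 10 nM preincubated with compounds 15 min at room temperature; reaction started with fluorescent substrate (50 nM final) and read kinetically at 0 and 10 min.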
APEX1 inh: APE1 (human) endonuclease inhibition. actives 0.35% (n = 350,000). AID 2517. Potency, µM (top dose mostly 65.8 µM), for the others: at the highest dose activity change, negative = inhibition, usual class: inhibitors. P27695. recombinant APE1, TAMRA/BHQ-2 abasic DNA cleavage fluorescence;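 note: plate controls were vehicle for no effect and reference inhibitor for full effect; nearly all actives have a fitted effect of over 55% in size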
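Substrate: short duplex with […] THF abasic site, 5'-TAMRA and 3'-BHQ-2, 50 nM final. APE1 at 0.75 nM, preincubated 15 min RT with compound. Fluorescence increase from first to third read measured activity.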
POLI cherry-pick: Human Pol iota inhibitor confirmatory assay; shares compounds with Pol kappa inh-1; Pol iota primer extension, TAMRA/BHQ fluorescence; Potency, µM, most hits filed as inhibitors; actives 77% (n = 1,500)
Pol kappa inh-2: Pol kappa (human) inhibition, cherry-pick confirmation; actives 76% (n = 920); Potency, µM, actives largely listed as inhibitors; purified Pol-kappa, fluorescent strand-displacement substrate; shares compounds with Pol eta inh-1
Pol eta inh-2: Pol eta (human) inhibition, cherry-pick confirmation; actives 64% (n = 2,600); Potency, µM, most hits filed as inhibitors; Pol eta primer extension, TAMRA/BHQ fluorescence, 10 min; shares compounds with Pol eta inh-1
The depositor's hits bear a star; u = inconclusive; x = not tested or not shown; ! = not active in a repeat; [ ] = dose if it differs, or a comment. Calls come from the whole dose curve; as a rule, active = well fitted curve in the direction sought with a large enough effect; inconclusive = small, poorly fitted or top-dose-only effect, or another doubt; inactive = no such curve, though single readings can be large; an effect the other way counts as inactive or inconclusive. Potency is the fitted concentration of half-maximal effect.

SMILES	Pol iota inh	Pol kappa inh-1	POLB inh	GLS inh	Pol eta inh-1	APEX1 inh	POLI cherry-pick	Pol kappa inh-2	Pol eta inh-2
Nc1[nH]c(N=NC(=O)c2ccccc2)c2ccccc12	u	-14%	-12%	23%	-15%	2%	x	x	x
C[C@@H](c1ccccc1)N1C[C@H](COCc2ccccc2)Oc2cc(N3CC[C@@H](N(C)C)C3)ccc2S1(=O)=O	x	x	x	11%	x	x	x	x	x
Cc1ccc(S(=O)(=O)Nc2cc(=O)[nH]c(SCC(=O)Nc3cccc(C(F)(F)F)c3)n2)cc1	125%	-2%	58%	2%	-4%	21%	x	x	x
O=C(COC(=O)/C=C/c1ccc(F)cc1)Nc1ccc(Cl)cn1	89%	-4%	3%	5%	2%	-1%	x	x	x
COc1cccc2c1C(=O)c1c(O)c3c(c(O)c1C2=O)C[C@@](O)(C(=O)CO)C[C@@H]3OC1CC(N)C(O)C(C)O1 (stereo partly specified)	35µM*	11µM*!	x	0%	5µM*	x	17*	9.5*	60*
O=C(O)COc1ccc2c(c1)O/C(=C\c1ccco1)C2=O	11µM*	79µM*	32µM*	10µM*	5µM*	13µM*	27*	6.7*	30*
O=C(O)c1cc(O)c2c(c1)C(=O)c1cccc(O)c1C2=O	40µM*	50µM*	11µM*	22µM*	50µM*	0.32µM*	67*	47*	76*
O=C(O)CCCCCN1C(=O)/C(=C/c2cn(-c3ccccc3)nc2-c2cccs2)SC1=S	u	u	x	3%	u	x	34*	u	x
Cc1c(CC(=O)N[C@@H](C)C(=O)O)c(=O)oc2c(C)c3occ(-c4ccccc4)c3cc12	u	u	-29%	24%	4%	9%	x	x	x
COc1ccc(-c2nn(-c3ccccc3)cc2/C=C2/SC(=S)N(CCC(=O)O)C2=O)c(C)c1	u	u	32µM*	u	32µM*	u	75*	x	u
Cc1ccc(S(=O)(=O)Oc2ccc(/C=C3\C(=N)N4N=C(S(C)(=O)=O)SC4=NC3=O)cc2)cc1	16µM*	-26%	u	21%	20µM*	8%	u	x	76*
COc1ccc(CC(=O)N2CCN(c3ccccc3)CC2)cc1	0%	7%	-21%	-2%	-4%	33%	x	x	x
COc1ccccc1CNC(=O)CCn1cnc2ccccc2c1=O	u	-3%[60.1 µM]	11µM*	u	50µM*	x	u	u	54*
CCc1nn2c(=O)cc(COc3ccc(/C=C4\C(=N)N5N=C(CC(C)C)SC5=NC4=O)cc3)nc2s1	u	-35%	u	8%	u	u	75*	x	76*
CCCCn1c(N)c(N(CCOC)C(=O)c2cc(-c3ccccc3)nc3ccccc23)c(=O)[nH]c1=O	10%	-4%	x	-3%	-12%	14%	x	x	x
C=C1c2cccc(O)c2C(O)=C2C(=O)[C@]3(O)C(O)=C(C(N)=O)C(=O)[C@@H](N(C)C)[C@@H]3[C@@H](O)[C@H]12	2.8µM*	6.3µM*	11µM*	u	32µM*	2.5µM*	7.5*	3.8*	13*
COc1ccc(-c2noc(-c3ccc(NC4CCCCC4)c([N+](=O)[O-])c3)n2)cc1OC	18%	2%	8%	0%	-17%	x	x	x	x
CCOC(=O)C1CCCN(Cc2cc(Br)c(OC)cc2OC)C1 (stereo unspecified)	-4%	-9%	2%	-7%	-8%	15%	x	x	x
